TbPYK inhibitor = qHTS of Trypanosoma Brucei Inhibitors; pyruvate kinase (Trypanosoma brucei), Q57TT1; TbPYK enzyme, Kinase-Glo Plus ATP luminescence, 45 min; Potency, µM (titrated, usually from 76.8 µM), for the others: top-dose activity, negative = inhibition, hits mostly inhibitors; 410,000 compounds, 0.12% hits; AID 624173, 2012; also: nearly all actives have a fitted effect of over 50% in size
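Quantitative HTS: titrated library compounds versus trypanosomal pyruvate kinase in TEA buffer (pH 7.2) containing KCl, MgCl2, BSA and Tween-20. Reactions were initiated with ADP, 130 uM final. Kinase-Glo Plus luminescence was read after 45 min at RT.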
RE007 growth inh = qHTS Assay for Inhibitors of the HIV-1 protein Vpr | 360,000 compounds, 0.21% hits | S. pombe RE007 Vpr strain, BacTiter-Glo ATP luminescence, 24 h | AID 651644, 2012 | Potency, µM (titrated, usually from 92.2 µM), without a hit: top-dose activity change, negative = less growth, actives largely listed as inhibitors; active = well fitted falling curve with a large enough effect; inconclusive = small, poorly fitted or top-dose-only effect; inactive = no such curve, though single readings can be large or run the other way; also: nearly all actives have a fitted effect of over 50% in size
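Fission yeast RE007 carrying one integrated HIV-1 vpr copy, seeded at OD 0.01 in PMG+AL medium with 23 nL pinned compound. Grown 24 h at 30 degrees; viability read by BacTiter-Glo luminescence after 5 min.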
AMA1-RON2 inh = qHTS for Inhibitors of AMA1-RON; Towards Development of Antimalarial Drug Lead: Primary Screen; Plasmodium falciparum AMA1 (3D7) - RON2 peptide interaction; AlphaScreen AMA1-biotinylated RON2 peptide binding; Potency, µM (titrated, usually from 58.2 µM), without a hit: top-dose activity change, negative = inhibition, hits mostly inhibitors; 360,000 compounds, 0.2% hits;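 also: 0% = vehicle wells and -100% = peptide control; nearly all actives have a fitted effect of over 45% in size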
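AMA1 (3D7) with his tag at 25 nM final met compounds first, then biotinylated RON2 peptide at 25 nM; detection used donor plus acceptor beads, 10 µg/mL apiece, read by AlphaScreen after 30 min at room temperature.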
LmPK inh = qHTS Assay for Inhibitors of Leishmania Mexicana Pyruvate Kinase (LmPK). Q27686. purified LmPK, Kinase-Glo ATP luminescence, 1 h. Potency, µM (titrated, usually from 57.5 µM), without a hit: top-dose activity change, negative = inhibition, most hits filed as inhibitors. 290,000 compounds, 0.37% hits. AID 1721, 2009
Target sequence (Q27686 whole entry, looked up): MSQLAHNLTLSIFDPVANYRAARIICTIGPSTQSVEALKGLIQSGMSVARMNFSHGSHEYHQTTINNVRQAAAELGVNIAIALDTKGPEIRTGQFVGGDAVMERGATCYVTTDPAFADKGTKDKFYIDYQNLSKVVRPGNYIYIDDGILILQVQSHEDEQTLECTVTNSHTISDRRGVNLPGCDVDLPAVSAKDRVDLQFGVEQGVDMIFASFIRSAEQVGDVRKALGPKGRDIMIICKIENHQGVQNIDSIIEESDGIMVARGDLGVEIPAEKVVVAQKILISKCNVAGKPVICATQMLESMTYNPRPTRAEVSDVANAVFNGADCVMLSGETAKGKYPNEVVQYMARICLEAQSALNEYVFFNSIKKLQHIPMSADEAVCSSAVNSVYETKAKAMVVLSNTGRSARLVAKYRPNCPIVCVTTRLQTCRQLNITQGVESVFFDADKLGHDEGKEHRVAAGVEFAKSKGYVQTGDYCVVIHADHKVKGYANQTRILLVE
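0.1 nM LmPK, 0.5 mM PEP, 0.1 mM ADP; 50 mM imidazole pH 7.2, 7 mM MgCl2, 50 mM KCl; 1 h RT. Kinase-Glo luminescence readout, normalized to no-enzyme (full inhibition) and uninhibited wells.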
* hit, by the source's call. An excerpt weighted towards active compounds, which were near 0.68% of everything screened. Unless noted, calls follow the shape of the dose curve; as a rule, active = well fitted curve in the direction sought with a large enough effect; inconclusive = small, poorly fitted or top-dose-only effect, or another doubt; inactive = no such curve, though single readings can be large; an effect the other way counts as inactive or inconclusive. Unless noted, % is scaled to controls: 0 for no effect and ±100 for the full control effect; potency is read from the fitted curve at half-maximal effect.

Results for O=C(c1ccc2c3n(nc2c1)-c1ccc(Cl)cc1CO3)N1CCOCC1 ?
TbPYK inhibitor: -21%; RE007 growth inh: -3%; AMA1-RON2 inh: -1%; LmPK inh: 16µM*

Results for CCOC(=O)c1ccc(N2C(=O)C3CCCN3C2=S)cc1 (stereo not given) ?
TbPYK inhibitor: -6%; RE007 growth inh: 2%; AMA1-RON2 inh: 35µM*

What do the screens show for `COc1ccc(/C=C/C(=O)c2c(O)cc(C)oc2=O)c(OC)c1`?
TbPYK inhibitor: 2%; RE007 growth inh: 0%; AMA1-RON2 inh: 13%; LmPK inh: 14µM*

Results for COc1ccc(NC(=O)Nc2ccc(CC(=O)O)cc2)cc1 ?
TbPYK inhibitor: -2%; RE007 growth inh: -4%; AMA1-RON2 inh: -3%; LmPK inh: -4%

Results for O=C(c1ccsc1)N1CCCC(N2CCN(c3cccc(C(F)(F)F)c3)CC2)C1 (stereo not given) ?
TbPYK inhibitor: -1%; RE007 growth inh: 1%; AMA1-RON2 inh: -1%; LmPK inh: -7%

What do the screens show for `NC(=O)c1sc2cc(C(F)(F)F)cnc2c1-c1ccccc1`?
TbPYK inhibitor: -3%; RE007 growth inh: 6%; AMA1-RON2 inh: inconclusive; LmPK inh: 1%

What do the screens show for `CC1(C)CC(=O)C(C=Nc2ccccc2)=C(O)C1`?
TbPYK inhibitor: -10%; RE007 growth inh: 20µM*; AMA1-RON2 inh: 12%; LmPK inh: -4%

How did CC1=CC2OC3CC4OC(=O)C=CC=CC(=O)OCCC(C)C(O)C(=O)OCC2(CC1)C4(C)C31CO1 (stereo not given) do in these assays?
TbPYK inhibitor: -1%; RE007 growth inh: inconclusive; AMA1-RON2 inh: 15%

What do the screens show for `CCOc1ccc(N2C(=O)CC(N3CCC(NC(=O)Nc4ccccc4)CC3)C2=O)cc1` (stereo not given)?
TbPYK inhibitor: -11%; RE007 growth inh: 22µM*; AMA1-RON2 inh: -7%; LmPK inh: 4%

What do the screens show for `N=C1SCC(=O)N1c1ccccc1Cl`?
TbPYK inhibitor: 4%; RE007 growth inh: 6%; AMA1-RON2 inh: 8%; LmPK inh: -6%

Results for Cc1ccc(-n2[nH]c(C)c(C=Nc3ccc(Br)cn3)c2=O)cc1 ?
TbPYK inhibitor: -1%; RE007 growth inh: -20%; AMA1-RON2 inh: 0%; LmPK inh: -19%

Results for COC(=O)c1ccc(CCc2cc(O)c(Br)cc2O)cc1 ?
TbPYK inhibitor: inconclusive; RE007 growth inh: 11µM*; AMA1-RON2 inh: inconclusive

What do the screens show for `Cc1ccc(NC2=C(NC(=O)c3ccccc3)C(=O)c3ccccc3C2=O)cc1Cl`?
TbPYK inhibitor: inconclusive; RE007 growth inh: inconclusive; AMA1-RON2 inh: inconclusive; LmPK inh: 7.1µM*

What do the screens show for `O=[N+]([O-])c1cc(C=NN2CCCCCC2)ccc1Cl`?
TbPYK inhibitor: -3%; RE007 growth inh: -19%; AMA1-RON2 inh: 14µM*

Results for Cc1[nH]c2ccccc2c1/C=N/Nc1ccccc1[N+](=O)[O-] ?
TbPYK inhibitor: -11%; RE007 growth inh: -25%; AMA1-RON2 inh: 32µM*; LmPK inh: inconclusive

How did CCN1CCN(C(=S)c2ccc([N+](=O)[O-])cc2)CC1 do in these assays?
TbPYK inhibitor: inconclusive; AMA1-RON2 inh: -2%; LmPK inh: -1%

How did CCNC(=O)CC1C(=O)N(c2ccc(F)cc2)C(=S)N1CCc1ccncc1 (stereo not given) do in these assays?
TbPYK inhibitor: 1%; RE007 growth inh: 5%; AMA1-RON2 inh: 32µM*; LmPK inh: 1%

How did COc1ccc(NS(=O)(=O)c2cc([N+](=O)[O-])ccc2N/N=C/c2c(C)[nH]c3ccccc23)cc1 do in these assays?
TbPYK inhibitor: -4%; RE007 growth inh: 2%; AMA1-RON2 inh: -10%

Results for CSc1nc(N(CCO)CCO)c2sc3nc(-c4ccco4)c4c(c3c2n1)CCC4 ?
TbPYK inhibitor: -5%; RE007 growth inh: -4%; AMA1-RON2 inh: 11µM*; LmPK inh: 5%

Results for Nc1nnnn1/N=C/c1ccc(O)cc1 ?
TbPYK inhibitor: -8%; RE007 growth inh: -19%; AMA1-RON2 inh: -10%; LmPK inh: 16µM*

How did CC(=O)N1CCN(C(=O)CC2OC(=O)c3ccccc32)CC1 (stereo not given) do in these assays?
TbPYK inhibitor: -8%; RE007 growth inh: 45µM*; AMA1-RON2 inh: -3%; LmPK inh: 5%

How did CC(=O)O[C@H]1C[C@@H]2OC3C=C(C)CCC3(C)[C@@]1(C)[C@@]21CO1 (stereo not given in full) do in these assays?
TbPYK inhibitor: -6%; RE007 growth inh: 3.2µM*; AMA1-RON2 inh: 9%

Results for CC(=O)c1c(N2CCN(c3cccc(Cl)c3)CC2)nc(=S)n(-c2ccccc2)c1C ?
TbPYK inhibitor: -5%; RE007 growth inh: 5%; AMA1-RON2 inh: -21%; LmPK inh: -1%
